In PubChem BioAssay:
Where “and” joins values, the source holds several entries; their conditions need not be identical. Identical values can stand only once. Results filed as inconclusive are left out. Calls of active or inactive are those of the source. Unless noted, how the calls were made is not given here.

Tests used:
[1] = stimulators of insulin release from INS-1E, primary screen, cell-based, 5 mM glucose, NPC library (AID 1117329;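 active means compound raises insulin release from rat beta cells at 5 mM glucose, no numeric limit stated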); details: rat INS-1E insulin secretion, at 10 µM, stronger effect = higher value
[2] = growth inhibition of GSK3B-pretreated HCT116 cells – cell-based, CellTiter-Glo, 0.2 to 20 µM (AID 1117336;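 active means compounds lowering colon cancer cell viability after pretreatment blocking the GSK3B kinase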); details: HCT116 viability after GSK3B inhibitor, at 20 µM, stronger effect = higher value
[3] = inhibition of endothelial tube formation, primary screen, imaging, VEGF stimulated, CD31 staining, tube area, NPC library (AID 1117340;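 active means compound that reduces growth-factor-driven endothelial tube area in a mixed cell culture, no cutoff stated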); details: VEGF-stimulated ADSC/ECFC co-culture, at 10 µM, stronger effect = higher value
[4] = glucagon-like peptide 1 release enhancers, primary assay, NCI-H716 cell line, NPC library (AID 1117341;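 active means compound raises GLP1 secretion from the human gut endocrine cells, with no numeric limit stated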); details: NCI-H716 cells, at 10 µM, stronger effect = higher value
[5] = HCT116 colon cancer cell growth inhibition, primary screen, CellTiter-Glo luminescence, NPC library (AID 1117342;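 active means compounds that lower survival of HCT116 colon cancer cells in the luminescence readout, no numeric limit stated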); details: at 20 µM (top of the series)
[6] = CellTiter-Glo luminescent readout of SW480 viability loss, NPC library primary (AID 1117343;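 active means compounds that lower viability of the colon cancer cells in the luminescence readout, with no numeric limit stated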); details: CellTiter-Glo luminescence; at 20 µM (top of the series)
[7] = decreased DLD-1 cellular survival, CellTiter-Glo luminescent readout, NPC compound collection, primary HTS (AID 1117346;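 active means compounds that lower survival of DLD-1 colon cancer cells in the luminescence readout, no cutoff given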); details: DLD-1 viability, CellTiter-Glo luminescence; at 20 µM (top of the series)
[8] = differential killing of epithelial or mesenchymal cells, primary screen, imaging, PC-3E GFP, TEM4-18 mCherry, co-culture (AID 1345086;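 active means compounds killing one labelled cell type while sparing the other, by normalised counts and ratio limits, not self-fluorescent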;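 on all read-outs here: cells exposed to compound for 72 h before imaging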;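 on red/green cell ratio (normalised): normalised mesenchymal count divided by normalised epithelial count so high means epithelial killing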); details: imaging cell counts, at 1 µM; for red/green cell ratio (normalised): actives lie on both sides, counts scaled to control wells, 1 = unselective
[9] = modulation of C. elegans fzo-1 (AID 1259413);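 further: fzo-1 mutant C. elegans worms in liquid wells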; details: C. elegans fzo-1 modulator screen, mean read-out; stronger effect = higher value
[10] = growth inhibition of DIPG glioma cells, dose response, cell-based, SU-DIPG-XVII, MIPE5.0, CellTiter-Glo, qHTS (AID 1347060; cut-off not given, nearly all actives have AC50 up to about 26 µM); details: SU-DIPG-XVII viability, CellTiter-Glo ATP luminescence
[11] = growth inhibition of DIPG glioma cells, dose response, cell-based, SU-DIPG-XIII, MIPE5.0, CellTiter-Glo, qHTS (AID 1347064; cut-off not given, nearly all actives have AC50 up to about 23 µM); details: SU-DIPG-XIII viability, CellTiter-Glo ATP luminescence
[12] = test system: Aerobactin synthetase IucA (Klebsiella pneumoniae); assay: IucA aerobactin synthetase inhibitors, biochemical, Tocris library, absorbance (AID 1345561); details: purified IucA enzyme assay, absorbance (OD) read-out; stronger effect = lower value;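 tested at 8 µM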;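 further: 100% = enzyme without compound and 0% = no enzyme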
[13] = growth inhibition of DIPG glioma cells, dose response, cell-based, SU-DIPG-XIII, MIPE4.0, CellTiter-Glo, qHTS (AID 1347061; cut-off not given, nearly all actives have AC50 up to about 37 µM;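 further: cells exposed to compound for 48 hours before readout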); details: SU-DIPG-XIII viability, CellTiter-Glo ATP luminescence
[14] = growth inhibition of DIPG glioma cells, dose response, cell-based, JHH-DIPG-1, MIPE4.0, CellTiter-Glo, qHTS (AID 1347062; cut-off not given, nearly all actives have AC50 up to about 27 µM); details: JHH-DIPG-1 viability, CellTiter-Glo ATP luminescence
[15] = growth inhibition of DIPG glioma cells, dose response, cell-based, SU-DIPG-IV, MIPE4.0, CellTiter-Glo, qHTS (AID 1347063; cut-off not given, nearly all actives have AC50 up to about 30 µM;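 further: compound exposure lasted 48 hours before the viability readout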); details: SU-DIPG-IV viability, CellTiter-Glo ATP luminescence
[16] = measured here: epithelial PC-3E GFP cell survival
[17] = measured here: mesenchymal TEM4-18 mCherry cell survival

Cc1c(Nc2ncccc2C(=O)O)cccc1C(F)(F)F
1.12 and 1.03: normalised cell number [8, 17]
inactive: insulin secretion stimulation [1] -1.5% | viability decrease [2] -24.9% | tube area decrease [3] 5.8% | GLP1 secretion stimulation [4] -1.7% | inhibition of viability [5] 0.73% | viability decrease (inhibition) [7] 21.9% | red/green cell ratio (normalised) [8] 1.03 and 0.93
active: viability decrease (inhibition) [6] 75.8%
1.09 and 1.11: normalised cell number [8, 16]

Cc1ccsc1C(=CCCN1CCC[C@@H](C(=O)O)C1)c1sccc1C
inactive: insulin secretion stimulation [1] 0.1% | viability decrease [2] -15.1% | tube area decrease [3] -6.2% | GLP1 secretion stimulation [4] 2.2% | inhibition of viability [5] 25% | viability decrease (inhibition) [6] -16.3% | viability decrease (inhibition) [7] 2.5% | mean signal [9] 213 | outcome [10] | outcome [11]

CNCCCCOc1ccccc1Cc1ccccc1
inactive: insulin secretion stimulation [1] 19.5% | GLP1 secretion stimulation [4] 7.5% | mean signal [9] 234 | remaining activity [12] 120%
active: viability decrease [2] 82.8% | tube area decrease [3] 41% | inhibition of viability [5] 95.4% | viability decrease (inhibition) [6] 85.7% | viability decrease (inhibition) [7] 50.3%

O=C1N(c2ccccc2)c2ccccc2C1(Cc1ccncc1)Cc1ccncc1
inactive: insulin secretion stimulation [1] 1.2% | viability decrease [2] -9.5% | tube area decrease [3] 17.6% | GLP1 secretion stimulation [4] 2.6% | inhibition of viability [5] -4.7% | viability decrease (inhibition) [6] 23.8% | viability decrease (inhibition) [7] -3.9% | mean signal [9] 247 | remaining activity [12] 110% | outcome [10] | outcome [13] | outcome [14] | outcome [15] | outcome [11]

CN(C)CC/C=C1/c2ccccc2COc2ccc(CC(=O)O)cc21
inactive: insulin secretion stimulation [1] 1.85% | viability decrease [2] -0.6% | tube area decrease [3] 5.6% | GLP1 secretion stimulation [4] -0.7% | inhibition of viability [5] 3.7% | viability decrease (inhibition) [6] -7.7% | viability decrease (inhibition) [7] 7.1% | mean signal [9] 251 | outcome [10] | outcome [13] | outcome [14] | outcome [11]

CCN1CCC[C@H]1CNC(=O)c1cc(S(N)(=O)=O)ccc1OC
inactive: insulin secretion stimulation [1] 1% | viability decrease [2] -4.3% | tube area decrease [3] 10.5% | GLP1 secretion stimulation [4] -3% | inhibition of viability [5] -5.3% | viability decrease (inhibition) [6] -4.8% | viability decrease (inhibition) [7] -5.7% | mean signal [9] 274 | remaining activity [12] 123%

CN1CCN(c2cc3c(cc2F)c(=O)c(C(=O)O)cn3-c2ccc(F)cc2)CC1
0.99 and 0.72: normalised cell number [8, 16]
inactive: insulin secretion stimulation [1] -1.1% | viability decrease [2] 9.9% | tube area decrease [3] -7.2% | GLP1 secretion stimulation [4] 0.1% | inhibition of viability [5] 17.4% | viability decrease (inhibition) [6] -0.8% | viability decrease (inhibition) [7] 2.2% | red/green cell ratio (normalised) [8] 1.21 and 1.18
1.2 and 0.85: normalised cell number [8, 17]

NC(CS)C(=O)O (stereo not drawn)
0.99: normalised cell number [8, 17]
inactive: insulin secretion stimulation [1] -0.5% | viability decrease [2] -0.35% | tube area decrease [3] 3.4% | GLP1 secretion stimulation [4] -1.7% | inhibition of viability [5] 16.7% | viability decrease (inhibition) [6] 34.5% | viability decrease (inhibition) [7] 32.7% | red/green cell ratio (normalised) [8] 0.99
1: normalised cell number [8, 16]

C/C=C1\[C@H]2C=C(C)C[C@]1(N)c1ccc(=O)[nH]c1C2
1.18: normalised cell number [8, 17]
0.97: normalised cell number [8, 16]
inactive: insulin secretion stimulation [1] 1.5% | viability decrease [2] 10.5% | tube area decrease [3] 0.1% | GLP1 secretion stimulation [4] 3.9% | inhibition of viability [5] 3.1% | viability decrease (inhibition) [6] -14.7% | viability decrease (inhibition) [7] 0.1% | red/green cell ratio (normalised) [8] 1.22

CN(CCCN1c2ccccc2CCc2ccccc21)CC(=O)c1ccc(Cl)cc1
active: viability decrease (inhibition) [6] 84.8%
inactive: insulin secretion stimulation [1] 10.9% | viability decrease [2] 6.7% | tube area decrease [3] 29.2% | GLP1 secretion stimulation [4] 4.6% | inhibition of viability [5] 33.2% | viability decrease (inhibition) [7] 39% | mean signal [9] 194 | remaining activity [12] 113%

CC(C)(C)NC(=O)[C@@H]1CN(Cc2cccnc2)CCN1C[C@@H](O)C[C@@H](Cc1ccccc1)C(=O)N[C@H]1c2ccccc2C[C@H]1O
active: AC50 [13] 1.32 µM
inactive: insulin secretion stimulation [1] 6.7% | viability decrease [2] -0.8% | tube area decrease [3] 7.2% | GLP1 secretion stimulation [4] 4.1% | inhibition of viability [5] 10% | viability decrease (inhibition) [6] -7.5% | viability decrease (inhibition) [7] -9.3% | mean signal [9] 283

Clc1ccc2nsnc2c1NC1=NCCN1
inactive: insulin secretion stimulation [1] 0.4% | viability decrease [2] 1.1% | tube area decrease [3] -9.7% | GLP1 secretion stimulation [4] 2.7% | inhibition of viability [5] 11.7% | viability decrease (inhibition) [6] 8% | viability decrease (inhibition) [7] 6% | mean signal [9] 249 | remaining activity [12] 113% | outcome [10] | outcome [13] | outcome [11]

O=c1[nH]cnc2c1ncn2[C@H]1CC[C@@H](CO)O1
inactive: insulin secretion stimulation [1] 3.9% | viability decrease [2] -9% | tube area decrease [3] -4.4% | GLP1 secretion stimulation [4] 3.6% | inhibition of viability [5] -3.4% | viability decrease (inhibition) [6] -7.8% | viability decrease (inhibition) [7] -6.1% | mean signal [9] 237 | outcome [13]
